# Source: ChEMBL document CHEMBL2218924, “A broad activity screen in support of a chemogenomic map for kinase signalling research and drug discovery” (Biochem J, 2013)
# Experiments:
# [1] = target: T1, Ephrin type-A receptor 3 (Homo sapiens) (UniProt P29320); conditions: at 10 µM
# T1 sequence (whole entry): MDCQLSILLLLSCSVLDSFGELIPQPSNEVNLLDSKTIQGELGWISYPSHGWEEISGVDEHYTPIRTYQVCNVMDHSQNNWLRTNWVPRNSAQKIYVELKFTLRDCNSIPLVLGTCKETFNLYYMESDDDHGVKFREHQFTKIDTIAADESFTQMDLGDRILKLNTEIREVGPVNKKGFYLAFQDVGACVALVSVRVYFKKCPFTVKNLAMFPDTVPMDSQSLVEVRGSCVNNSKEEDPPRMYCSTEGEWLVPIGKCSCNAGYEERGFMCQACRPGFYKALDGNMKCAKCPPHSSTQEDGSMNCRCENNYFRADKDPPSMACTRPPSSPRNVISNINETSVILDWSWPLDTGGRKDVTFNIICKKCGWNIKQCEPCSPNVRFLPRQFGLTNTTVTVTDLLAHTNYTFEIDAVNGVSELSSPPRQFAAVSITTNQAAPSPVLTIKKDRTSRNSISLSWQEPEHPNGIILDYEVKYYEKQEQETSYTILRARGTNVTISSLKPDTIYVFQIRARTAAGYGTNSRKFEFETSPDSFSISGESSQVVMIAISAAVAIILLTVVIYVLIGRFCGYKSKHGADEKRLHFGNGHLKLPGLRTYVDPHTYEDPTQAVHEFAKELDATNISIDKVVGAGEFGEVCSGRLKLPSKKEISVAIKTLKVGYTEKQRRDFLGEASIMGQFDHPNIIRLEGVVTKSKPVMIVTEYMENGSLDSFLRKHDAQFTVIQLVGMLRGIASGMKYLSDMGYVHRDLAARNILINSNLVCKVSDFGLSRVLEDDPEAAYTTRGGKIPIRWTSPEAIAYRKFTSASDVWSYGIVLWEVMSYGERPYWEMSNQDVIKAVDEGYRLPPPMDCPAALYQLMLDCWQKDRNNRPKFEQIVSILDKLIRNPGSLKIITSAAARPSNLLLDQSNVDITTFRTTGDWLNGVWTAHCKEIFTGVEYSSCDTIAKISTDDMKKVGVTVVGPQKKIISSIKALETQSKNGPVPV
# [2] = target: Ephrin type-A receptor 4 (Homo sapiens) (UniProt P54764); conditions: at 1 µM
# [3] = target: Ephrin type-A receptor 4 (Homo sapiens) (UniProt P54764); conditions: at 10 µM
# [4] = target: Ephrin type-A receptor 5 (Homo sapiens) (UniProt P54756); conditions: at 1 µM
# [5] = target: Ephrin type-A receptor 5 (Homo sapiens) (UniProt P54756); conditions: at 10 µM
# [6] = target: Ephrin type-A receptor 7 (Homo sapiens) (UniProt Q15375); conditions: at 1 µM
# [7] = target: Ephrin type-A receptor 7 (Homo sapiens) (UniProt Q15375); conditions: at 10 µM
# [8] = target: T2, Ephrin type-A receptor 8 (Homo sapiens) (UniProt P29322); conditions: at 1 µM
# T2 sequence (whole entry): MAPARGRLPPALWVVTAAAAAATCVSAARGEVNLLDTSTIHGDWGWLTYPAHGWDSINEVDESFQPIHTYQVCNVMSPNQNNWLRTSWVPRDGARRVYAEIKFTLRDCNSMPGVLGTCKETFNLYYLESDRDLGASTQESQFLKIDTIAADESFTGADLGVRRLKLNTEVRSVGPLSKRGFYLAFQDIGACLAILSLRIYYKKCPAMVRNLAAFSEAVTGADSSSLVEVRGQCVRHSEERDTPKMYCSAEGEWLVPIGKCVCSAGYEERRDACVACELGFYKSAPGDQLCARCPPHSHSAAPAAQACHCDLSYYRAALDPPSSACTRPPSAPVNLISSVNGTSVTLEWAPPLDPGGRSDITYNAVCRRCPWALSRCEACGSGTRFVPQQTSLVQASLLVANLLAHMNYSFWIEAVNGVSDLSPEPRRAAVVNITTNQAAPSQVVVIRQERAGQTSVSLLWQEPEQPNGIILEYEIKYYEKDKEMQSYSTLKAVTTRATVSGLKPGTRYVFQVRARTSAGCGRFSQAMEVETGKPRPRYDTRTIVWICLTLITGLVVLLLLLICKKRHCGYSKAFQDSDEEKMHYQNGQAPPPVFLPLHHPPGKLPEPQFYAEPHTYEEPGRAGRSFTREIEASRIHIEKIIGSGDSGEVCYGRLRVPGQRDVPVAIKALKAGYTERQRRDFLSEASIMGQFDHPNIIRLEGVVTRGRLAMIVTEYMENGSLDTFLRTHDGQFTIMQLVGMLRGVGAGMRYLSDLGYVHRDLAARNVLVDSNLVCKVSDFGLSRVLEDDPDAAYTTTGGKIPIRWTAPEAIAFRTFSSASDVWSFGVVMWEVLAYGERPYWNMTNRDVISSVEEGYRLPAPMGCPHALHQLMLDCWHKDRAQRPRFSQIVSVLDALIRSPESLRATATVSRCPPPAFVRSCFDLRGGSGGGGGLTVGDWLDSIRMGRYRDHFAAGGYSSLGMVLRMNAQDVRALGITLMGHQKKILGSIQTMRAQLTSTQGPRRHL
# [9] = target: T2, Ephrin type-A receptor 8 (Homo sapiens); conditions: at 10 µM
# [10] = target: T3, Ephrin type-B receptor 1 (Homo sapiens) (UniProt P54762); conditions: at 1 µM
# T3 sequence (whole entry): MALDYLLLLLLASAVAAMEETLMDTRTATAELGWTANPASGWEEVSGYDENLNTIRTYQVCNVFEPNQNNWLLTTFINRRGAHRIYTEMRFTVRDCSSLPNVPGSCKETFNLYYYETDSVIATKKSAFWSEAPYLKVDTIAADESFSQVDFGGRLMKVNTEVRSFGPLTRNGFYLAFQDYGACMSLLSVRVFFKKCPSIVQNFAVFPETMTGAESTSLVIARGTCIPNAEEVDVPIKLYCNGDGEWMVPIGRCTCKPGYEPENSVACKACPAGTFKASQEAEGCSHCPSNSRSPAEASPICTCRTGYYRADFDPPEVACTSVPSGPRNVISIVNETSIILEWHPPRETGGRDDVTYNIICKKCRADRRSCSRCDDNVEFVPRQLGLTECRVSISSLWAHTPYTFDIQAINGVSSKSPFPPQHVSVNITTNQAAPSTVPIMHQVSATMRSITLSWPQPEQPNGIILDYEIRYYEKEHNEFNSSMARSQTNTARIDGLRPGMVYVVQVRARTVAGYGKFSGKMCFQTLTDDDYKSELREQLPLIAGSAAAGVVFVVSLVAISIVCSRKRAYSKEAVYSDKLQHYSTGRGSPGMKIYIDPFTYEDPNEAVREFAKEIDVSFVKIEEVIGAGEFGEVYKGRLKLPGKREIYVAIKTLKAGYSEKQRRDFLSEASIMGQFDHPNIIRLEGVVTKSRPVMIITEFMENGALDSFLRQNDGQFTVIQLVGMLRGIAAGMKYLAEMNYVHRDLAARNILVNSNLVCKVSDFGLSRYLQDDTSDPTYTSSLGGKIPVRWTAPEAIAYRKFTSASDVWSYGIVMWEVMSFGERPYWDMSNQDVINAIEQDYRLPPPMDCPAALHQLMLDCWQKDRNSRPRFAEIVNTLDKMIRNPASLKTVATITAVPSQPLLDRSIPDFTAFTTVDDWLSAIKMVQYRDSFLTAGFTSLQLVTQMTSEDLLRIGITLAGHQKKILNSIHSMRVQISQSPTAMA
# Chain of Ephrin type-A receptor 5 (Homo sapiens) (P54756 whole entry): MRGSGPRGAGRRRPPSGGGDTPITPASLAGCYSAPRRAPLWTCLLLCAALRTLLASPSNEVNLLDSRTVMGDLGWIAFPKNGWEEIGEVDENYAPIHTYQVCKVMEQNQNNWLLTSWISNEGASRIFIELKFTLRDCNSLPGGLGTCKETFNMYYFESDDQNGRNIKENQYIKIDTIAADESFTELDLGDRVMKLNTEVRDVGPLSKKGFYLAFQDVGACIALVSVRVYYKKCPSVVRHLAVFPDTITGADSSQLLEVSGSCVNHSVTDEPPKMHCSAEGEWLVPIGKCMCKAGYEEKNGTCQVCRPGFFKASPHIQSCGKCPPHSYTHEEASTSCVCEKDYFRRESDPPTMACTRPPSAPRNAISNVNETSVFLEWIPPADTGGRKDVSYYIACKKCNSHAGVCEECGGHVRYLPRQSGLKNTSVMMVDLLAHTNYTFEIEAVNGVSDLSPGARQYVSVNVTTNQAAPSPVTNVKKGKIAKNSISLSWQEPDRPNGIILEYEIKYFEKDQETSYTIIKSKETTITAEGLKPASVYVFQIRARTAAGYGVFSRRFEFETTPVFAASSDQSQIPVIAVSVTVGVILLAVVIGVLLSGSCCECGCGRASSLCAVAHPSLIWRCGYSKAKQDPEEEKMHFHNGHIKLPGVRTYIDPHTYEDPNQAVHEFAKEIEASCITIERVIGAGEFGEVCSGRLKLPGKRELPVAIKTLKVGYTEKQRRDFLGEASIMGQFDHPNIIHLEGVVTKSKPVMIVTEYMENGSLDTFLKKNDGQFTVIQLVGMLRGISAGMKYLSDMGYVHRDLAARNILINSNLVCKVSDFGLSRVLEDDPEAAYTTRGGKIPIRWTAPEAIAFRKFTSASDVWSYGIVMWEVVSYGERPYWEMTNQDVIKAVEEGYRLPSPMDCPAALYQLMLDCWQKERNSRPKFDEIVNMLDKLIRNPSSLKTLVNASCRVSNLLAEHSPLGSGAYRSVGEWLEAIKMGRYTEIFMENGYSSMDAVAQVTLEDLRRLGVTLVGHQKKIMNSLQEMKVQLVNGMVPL
# Chain of Ephrin type-A receptor 4 (Homo sapiens) (P54764 whole entry): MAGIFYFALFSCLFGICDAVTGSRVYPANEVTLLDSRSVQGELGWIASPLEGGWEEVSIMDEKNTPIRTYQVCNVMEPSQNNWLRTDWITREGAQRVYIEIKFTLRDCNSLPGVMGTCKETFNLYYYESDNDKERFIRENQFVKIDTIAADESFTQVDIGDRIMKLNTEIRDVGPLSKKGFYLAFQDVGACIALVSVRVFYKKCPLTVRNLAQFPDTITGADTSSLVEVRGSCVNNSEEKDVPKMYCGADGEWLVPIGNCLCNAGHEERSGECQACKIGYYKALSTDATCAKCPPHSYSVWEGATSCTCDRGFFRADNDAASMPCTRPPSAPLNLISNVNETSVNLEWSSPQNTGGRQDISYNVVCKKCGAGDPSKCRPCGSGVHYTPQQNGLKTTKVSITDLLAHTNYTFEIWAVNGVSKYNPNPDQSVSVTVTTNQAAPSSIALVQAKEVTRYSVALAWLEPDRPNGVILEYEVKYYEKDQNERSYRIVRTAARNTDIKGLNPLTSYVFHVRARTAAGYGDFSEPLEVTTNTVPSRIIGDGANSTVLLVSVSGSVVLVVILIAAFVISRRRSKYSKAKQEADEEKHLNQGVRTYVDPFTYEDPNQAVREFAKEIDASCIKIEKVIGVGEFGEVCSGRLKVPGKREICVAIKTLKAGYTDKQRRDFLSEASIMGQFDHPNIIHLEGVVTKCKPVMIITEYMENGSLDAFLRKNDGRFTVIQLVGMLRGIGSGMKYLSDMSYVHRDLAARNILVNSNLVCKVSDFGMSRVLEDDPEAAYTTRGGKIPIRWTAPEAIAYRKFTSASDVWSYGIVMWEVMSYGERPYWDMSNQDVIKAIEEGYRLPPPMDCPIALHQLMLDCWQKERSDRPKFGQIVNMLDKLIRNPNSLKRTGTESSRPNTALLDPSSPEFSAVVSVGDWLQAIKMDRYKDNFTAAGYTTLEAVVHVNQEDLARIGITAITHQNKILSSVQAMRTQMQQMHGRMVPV
# Chain of Ephrin type-A receptor 7 (Homo sapiens) (Q15375 28-998 limits assumed): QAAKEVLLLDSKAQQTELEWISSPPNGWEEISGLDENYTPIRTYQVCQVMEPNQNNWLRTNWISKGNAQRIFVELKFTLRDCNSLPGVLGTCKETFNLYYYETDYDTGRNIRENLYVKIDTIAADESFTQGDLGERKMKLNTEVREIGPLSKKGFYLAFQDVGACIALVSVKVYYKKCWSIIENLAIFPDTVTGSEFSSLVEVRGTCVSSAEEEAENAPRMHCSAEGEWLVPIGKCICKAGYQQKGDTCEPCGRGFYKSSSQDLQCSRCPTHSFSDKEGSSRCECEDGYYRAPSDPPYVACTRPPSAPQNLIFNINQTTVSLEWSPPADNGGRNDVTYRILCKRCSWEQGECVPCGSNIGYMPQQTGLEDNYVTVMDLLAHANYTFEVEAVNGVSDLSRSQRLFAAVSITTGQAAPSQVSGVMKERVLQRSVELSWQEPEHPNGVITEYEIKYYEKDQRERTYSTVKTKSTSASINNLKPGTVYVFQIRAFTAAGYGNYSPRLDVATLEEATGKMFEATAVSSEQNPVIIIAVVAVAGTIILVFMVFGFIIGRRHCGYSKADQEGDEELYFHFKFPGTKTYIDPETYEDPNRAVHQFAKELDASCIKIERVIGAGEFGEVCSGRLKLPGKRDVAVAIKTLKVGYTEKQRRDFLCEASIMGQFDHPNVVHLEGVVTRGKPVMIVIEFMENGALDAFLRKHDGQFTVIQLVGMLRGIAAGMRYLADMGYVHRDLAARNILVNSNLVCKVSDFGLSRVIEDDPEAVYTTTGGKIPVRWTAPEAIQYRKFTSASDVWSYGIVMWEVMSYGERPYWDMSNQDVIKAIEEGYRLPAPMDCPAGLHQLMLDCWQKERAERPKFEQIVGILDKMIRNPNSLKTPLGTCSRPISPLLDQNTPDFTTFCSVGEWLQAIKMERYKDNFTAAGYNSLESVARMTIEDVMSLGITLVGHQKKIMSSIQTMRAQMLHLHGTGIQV
compound,measurement,setting,value
NC(=O)Nc1sc(-c2ccc(F)cc2)cc1C(N)=O,residual activity,[1],33%
same,residual activity,[2],93%
same,residual activity,[3],43%
same,residual activity,[4],90%
same,residual activity,[5],28%
same,residual activity,[6],74%
same,residual activity,[7],25%
same,residual activity,[8],84%
same,residual activity,[9],54%
same,residual activity,[10],11%
